Assay results as given in PubChem BioAssay AID652208 (Broad Institute, 2013).
Results with a measured potency or affinity are listed apart. Calls of active or inactive are those of the source.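 How the source made its calls: active means Loss of cell signal with fitted half-effect dose at or below twice the top valid tested dose; inconclusive means Poor fit, or flat fit from -70 to -30 percent; inactive means Half-effect above limit, rising signal, or flat within 30 percent.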

Assay: viability loss in HEK293T cells – cell-based, cherry-picks, cytotoxicity control for HIV Vif inhibitor project, dose response (AID 652208)
Conditions: CellTiter-Glo luminescence, 24 h; series mostly up to 26 µM

| SMILES | outcome |
| --- | --- |
| CC(C)CC(NC(=O)C1CCCCC1)C(=O)N1CCC2(CC1)OCCO2 (stereo unspecified) | inactive |
| O=C(NC1(C(F)(F)F)Oc2ccc(Cl)cc2O1)N1CCC2(CC1)OCCO2 (stereo unspecified) | inactive |
| CN1CCc2nc3ccc(F)cc3c(C(N)=O)c2C1 | inactive |
| O=C(Cc1ccccc1)OCC(=O)c1ccc(F)cc1 | inactive |
| O=C(Cn1ncc2c3ccccc3n(Cc3cccc(Cl)c3)c2c1=O)N1CCC2(CC1)OCCO2 | inactive |
| CC(Cc1ccc(O)cc1)NCC(O)c1cc(O)cc(O)c1 (stereo unspecified) | inactive |
